Data published in PubChem BioAssay (EPA / NIEHS).
Activity calls are given as the source filed them. Rule for the calls: active = hit-call score of the fitted dose curve at least 0.9, where 1 is the maximum; inactive = score below 0.9.

Experiments:
[1] = APR_HepG2_P-H2AX_72hr: Apredica 72-hour HepG2 Assay for H2AX Phosphorylation (AID 2282916); details: imaging, actives raise or lower the signal;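 note: phospho-histone H2A.x immunostain intensity per cell marking DNA damage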
In short: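 Readout: phospho-H2A.x immunofluorescence (FITC secondary) plus Hoechst nuclear stain, high-content imaging at 20x, six fields/well. HepG2, 72 hr compound exposure, 0.39–200 uM, final DMSO 0.5% v/v. Gain or loss fitted relative to DMSO baseline.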

[2] = APR_HepG2_MitoMembPot_72hr: Apredica 72-hour HepG2 Assay for Mitochondrial Membrane Potential (AID 2282917); details: imaging, actives raise or lower the signal
In short: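 HepG2 cells dosed 72 hr with compound at 0.39–200 uM in duplicate, 0.5% v/v DMSO final. Mitochondria stained with 250 nM MitoTracker Red CMXRos for 30 min before formaldehyde fixation, imaged by high-content fluorescence; bidirectional fit versus DMSO.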

[3] = APR_HepG2_MitoticArrest_72hr: Apredica 72-hour HepG2 Assay for Mitotic Arrest (AID 2282918); details: high-content imaging, actives raise or lower the signal
In short: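 HepG2 cells treated 72 h at 0.39–200 uM, 0.5% DMSO final; formaldehyde-fixed, stained with Hoechst 33342 and phospho-histone H3 antibody, imaged by high-content fluorescence; bidirectional fit versus DMSO.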

[4] = APR_HepG2_MicrotubuleCSK_72hr: Apredica 72-hour HepG2 Assay for Microtubule CSK Stabilty (AID 2282919); details: HepG2 microtubule cytoskeleton, high-content imaging, actives raise or lower the signal
In short: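 HepG2, 72 hr cmpd exposure, 0.39–200 uM (10 pts, duplicate), 0.5% DMSO. 3.7% formaldehyde fix, 0.5% Triton perm, anti-alpha-tubulin/Cy5 plus Hoechst. HCS fluorescence intensity; bidirectional fit vs DMSO baseline; taxol as positive control.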

[5] = APR_HepG2_P-H2AX_24hr: Apredica 24-hour HepG2 Assay for H2AX Phosphorylation (AID 2282920); details: high-content imaging, actives raise or lower the signal
In short: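 HepG2 cells dosed 24 h at 0.39–200 uM (10 points, duplicate, 0.5% DMSO final). Formaldehyde-fixed and permeabilized, then immunostained for phospho-H2A.x with Hoechst. Fluorescence quantified by high-content imaging, fitted bidirectionally versus DMSO.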

[6] = APR_HepG2_StressKinase_72hr: Apredica 72-hour HepG2 Assay for Stress Kinase (AID 2282921); details: HepG2 stress kinase (phospho-c-Jun) imaging, actives raise or lower the signal
In short: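 Phospho-c-Jun immunofluorescence measured by high-content imaging at 20x, six fields per well; bidirectional curve fitting against DMSO as baseline. Dosing: 0.39–200 uM, 72 h, 0.5% DMSO final.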

[7] = APR_HepG2_StressKinase_24hr: Apredica 24-hour HepG2 Assay for Stress Kinase (AID 2282922); details: HepG2 stress kinase (phospho-c-Jun) imaging, actives raise or lower the signal
In short: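 Read-out: phospho-c-Jun immunofluorescence (Cy3 secondary) quantified by high-content imaging at 20x, nuclei defined by Hoechst 33342. Human HepG2 liver cells dosed 24 hr, 0.39–200 uM, DMSO 0.5% v/v; gain or loss of signal fitted relative to DMSO.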

[8] = APR_HepG2_p53Act_72hr: Apredica 72-hour HepG2 Assay for p53 Activation (AID 2282923); details: high-content imaging, actives raise or lower the signal;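 note: average cellular p53 protein immunofluorescence intensity in HepG2 cells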
In short: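 Readout: p53 immunofluorescence quantified by automated high-content imaging at 20x, six fields per well, nuclei located via Hoechst. Dosing ran 72 hr over ten concentrations from 0.39 to 200 uM; bidirectional curve fitting against DMSO baseline.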

[9] = APR_HepG2_MitoMass_72hr: Apredica 72-hour HepG2 Assay for Mitochondrial Mass (AID 2282924); details: high-content imaging, actives raise or lower the signal;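 note: MitoTracker Red CMXRos stain intensity per cell imaged as mitochondrial mass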
In short: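 Read-out: MitoTracker Red fluorescence intensity from automated imaging (20x, six fields per well) in human HepG2 liver cells. Dosing ran 72 hr, 0.39–200 uM, 0.5% DMSO; bidirectional curve fitting versus DMSO baseline.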

[10] = APR_HepG2_NuclearSize_72hr: Apredica 72-hour HepG2 Assay for Nuclear Size (AID 2282925); details: high-content imaging, actives raise or lower the signal
In short: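 Read-out: nuclear diameter from Hoechst 33342 images (ArrayScan, 20x, six fields/well), via cell-cycle image analysis. HepG2 were dosed 0.39–200 uM for 72 hr in 0.5% DMSO. Bidirectional fit relative to DMSO.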

[11] = ATG_CRE_CIS: Attagene CIS-FACTORIAL HepG2 Assay for human cAMP Responsive Element (CRE) binding protein 3 (AID 2282926); details: HepG2 CRE cis-reporter, Attagene multiplexed mRNA; actives raise or lower the signal
In short: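 Induced reporter mRNA from a CRE cis element, measured in HepG2 among many multiplexed units at 24 h. Detection used RT-PCR plus capillary electrophoresis of fluorescent fragments; DMSO served as negative control.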

[12] = molecular target: CCAAT/enhancer-binding protein beta (Homo sapiens) (UniProt P17676); assay: ATG_C_EBP_CIS: Attagene CIS-FACTORIAL HepG2 Assay for human CCAAT/Enhancer Binding Protein (C/EBP) beta (AID 2282927); details: HepG2 Attagene cis-factorial transcription factor reporter; actives raise or lower the signal
In short: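 HepG2, transient MRTU transfection, 24 h treatment. RT-PCR plus CE fluorescence; DMSO negative control, bidirectional fit.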

[13] = ATG_CMV_CIS: Attagene CIS-FACTORIAL HepG2 Assay for human CMV (Internal Marker) (AID 2282928); details: HepG2 CMV promoter reporter, transcription factor profiling; actives raise or lower the signal;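 note: endpoint acts as a background internal control marker rather than a target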
In short: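 Bidirectional fits against DMSO are applied to reporter mRNA, read by RT-PCR with capillary electrophoresis, from HepG2 cells exposed 24 h. The endpoint serves as an internal CMV background marker within the cis-factorial reporter panel.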

[14] = ATG_DR4_LXR_CIS: Attagene CIS-FACTORIAL HepG2 Assay for human Liver X Receptor (LXR), DR4 submotif (AID 2282929); details: HepG2 Attagene DR4 cis-reporter, mRNA transcription; actives raise or lower the signal
In short: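 Cells were transfected with multiple reporter transcription units, exposed to chemicals for 24 hours, then lysed for RNA. Reporter mRNA induction was measured by RT-PCR with capillary electrophoresis detection and fitted in both directions relative to DMSO.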

[15] = molecular target: Aryl hydrocarbon receptor (Homo sapiens) (UniProt P35869); assay: ATG_Ahr_CIS: Attagene CIS-FACTORIAL HepG2 Assay for human Aryl Hydrocarbon Receptor (Ahr) (AID 2282930); details: HepG2 AhR cis-factorial reporter transcription; actives raise or lower the signal
In short: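 Endogenous factor activity is tracked through cis-promoter reporter units transfected into HepG2 cells. Transcript levels at 24 h are read by fluorescent RT-PCR and capillary electrophoresis, with activity in either direction scored relative to DMSO.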

[16] = ATG_AP_1_CIS: Attagene CIS-FACTORIAL HepG2 Assay for human Activator Protein 1 (AP-1) (AID 2282931); details: HepG2 Attagene cis-factorial AP-1 reporter mRNA; actives raise or lower the signal
In short: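 Endogenous transcription-factor activity in human HepG2 liver cells is read through a cis-promoter reporter transcript, sampled 24 h after dosing. Detection uses RT-PCR with capillary electrophoresis; values come from bidirectional fitting relative to DMSO.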

[17] = ATG_AP_2_CIS: Attagene CIS-FACTORIAL HepG2 Assay for human Activator Protein 2 (AP-2) (AID 2282932); details: HepG2 AP-2 cis-reporter, Attagene transcription factor profiling; actives raise or lower the signal
In short: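 Read-out: fluorescent reporter mRNA via RT-PCR and capillary electrophoresis, 24 h post-dose in transiently transfected HepG2. Endogenous factors drive cis-promoter reporters; gain or loss of signal fitted bidirectionally against DMSO.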

[18] = ATG_BRE_CIS: Attagene CIS-FACTORIAL HepG2 Assay for human Bone Morphogenetic Protein (BMP) Response Element (BRE) (AID 2282933); details: HepG2 BMP response element reporter, Attagene transcription factor profiling; actives raise or lower the signal
In short: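 Endogenous transcription factor activity at a BMP response element was monitored in transfected HepG2 cells 24 h after dosing. Fluorescent RT-PCR products were resolved by capillary electrophoresis, and activity was fitted in both directions versus DMSO.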

[19] = molecular target: Transcription factor E2F1 (Homo sapiens) (UniProt Q01094); assay: ATG_E2F_CIS: Attagene CIS-FACTORIAL HepG2 Assay for human E2F Transcription Factor 1 (AID 2282935); details: HepG2 Attagene cis-reporter, E2F reporter RNA transcripts; actives raise or lower the signal
In short: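 Transient MRTU transfection of HepG2; 24 h compound exposure; RNA → oligo(dT) RT → PCR → FAM label → HpaI cut → CE fluorescence. Gain/loss of signal fit against DMSO.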

[20] = molecular target: Retinoic acid receptor alpha (Homo sapiens) (UniProt P10276); assay: ATG_DR5_RAR_CIS: Attagene CIS-FACTORIAL HepG2 Assay for human Retinoic Acid Receptor Alpha (RARE), DR5 submotif (AID 2282934); details: HepG2 Attagene cis-factorial RARE DR5 reporter, mRNA; actives raise or lower the signal;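 for AC50: reporter responds to endogenous RAR alpha beta and gamma in HepG2 not RARA alone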
In short: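 After 24 h of chemical exposure, transiently transfected HepG2 cells were lysed for total RNA; the DR5-regulated reporter transcript was quantified via RT-PCR and capillary electrophoresis, with activity fitted bidirectionally against DMSO.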

Measured: AC50

Chain of Transcription factor E2F1 (Homo sapiens) (Q01094 whole entry, looked up): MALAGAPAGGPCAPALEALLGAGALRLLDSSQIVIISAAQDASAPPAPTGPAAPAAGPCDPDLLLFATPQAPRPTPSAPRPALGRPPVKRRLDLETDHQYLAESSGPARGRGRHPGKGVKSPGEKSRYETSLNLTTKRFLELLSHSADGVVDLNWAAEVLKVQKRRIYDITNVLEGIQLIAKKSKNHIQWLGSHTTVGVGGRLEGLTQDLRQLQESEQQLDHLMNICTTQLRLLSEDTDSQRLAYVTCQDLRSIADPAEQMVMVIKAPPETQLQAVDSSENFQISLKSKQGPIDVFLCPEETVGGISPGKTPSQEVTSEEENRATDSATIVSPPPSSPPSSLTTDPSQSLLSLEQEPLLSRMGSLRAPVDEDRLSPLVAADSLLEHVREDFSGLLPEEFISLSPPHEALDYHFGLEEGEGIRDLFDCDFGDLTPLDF
Chain of CCAAT/enhancer-binding protein beta (Homo sapiens) (P17676 whole entry, looked up): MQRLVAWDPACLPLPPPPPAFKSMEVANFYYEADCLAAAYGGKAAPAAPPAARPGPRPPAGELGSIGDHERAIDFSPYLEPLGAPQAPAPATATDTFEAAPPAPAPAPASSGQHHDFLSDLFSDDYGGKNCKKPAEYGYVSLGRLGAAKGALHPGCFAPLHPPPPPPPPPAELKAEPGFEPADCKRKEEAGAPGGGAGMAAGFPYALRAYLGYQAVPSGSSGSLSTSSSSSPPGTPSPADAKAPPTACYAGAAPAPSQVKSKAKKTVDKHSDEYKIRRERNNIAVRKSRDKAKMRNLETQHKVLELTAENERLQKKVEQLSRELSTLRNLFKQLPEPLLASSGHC
Chain of Retinoic acid receptor alpha (Homo sapiens) (P10276 whole entry, looked up): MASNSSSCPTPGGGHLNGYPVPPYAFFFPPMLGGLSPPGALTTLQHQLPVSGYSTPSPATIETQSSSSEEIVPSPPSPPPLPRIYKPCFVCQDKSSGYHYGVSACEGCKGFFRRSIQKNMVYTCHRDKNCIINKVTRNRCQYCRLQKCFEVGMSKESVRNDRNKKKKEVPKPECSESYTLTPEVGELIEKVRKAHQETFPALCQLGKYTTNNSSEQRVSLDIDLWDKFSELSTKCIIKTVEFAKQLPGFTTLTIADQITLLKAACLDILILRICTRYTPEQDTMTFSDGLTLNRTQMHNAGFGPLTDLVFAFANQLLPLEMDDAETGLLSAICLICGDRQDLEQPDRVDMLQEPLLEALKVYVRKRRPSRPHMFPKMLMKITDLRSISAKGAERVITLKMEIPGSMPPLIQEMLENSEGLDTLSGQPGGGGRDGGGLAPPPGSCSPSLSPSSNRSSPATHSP
Chain of Aryl hydrocarbon receptor (Homo sapiens) (P35869 whole entry, looked up): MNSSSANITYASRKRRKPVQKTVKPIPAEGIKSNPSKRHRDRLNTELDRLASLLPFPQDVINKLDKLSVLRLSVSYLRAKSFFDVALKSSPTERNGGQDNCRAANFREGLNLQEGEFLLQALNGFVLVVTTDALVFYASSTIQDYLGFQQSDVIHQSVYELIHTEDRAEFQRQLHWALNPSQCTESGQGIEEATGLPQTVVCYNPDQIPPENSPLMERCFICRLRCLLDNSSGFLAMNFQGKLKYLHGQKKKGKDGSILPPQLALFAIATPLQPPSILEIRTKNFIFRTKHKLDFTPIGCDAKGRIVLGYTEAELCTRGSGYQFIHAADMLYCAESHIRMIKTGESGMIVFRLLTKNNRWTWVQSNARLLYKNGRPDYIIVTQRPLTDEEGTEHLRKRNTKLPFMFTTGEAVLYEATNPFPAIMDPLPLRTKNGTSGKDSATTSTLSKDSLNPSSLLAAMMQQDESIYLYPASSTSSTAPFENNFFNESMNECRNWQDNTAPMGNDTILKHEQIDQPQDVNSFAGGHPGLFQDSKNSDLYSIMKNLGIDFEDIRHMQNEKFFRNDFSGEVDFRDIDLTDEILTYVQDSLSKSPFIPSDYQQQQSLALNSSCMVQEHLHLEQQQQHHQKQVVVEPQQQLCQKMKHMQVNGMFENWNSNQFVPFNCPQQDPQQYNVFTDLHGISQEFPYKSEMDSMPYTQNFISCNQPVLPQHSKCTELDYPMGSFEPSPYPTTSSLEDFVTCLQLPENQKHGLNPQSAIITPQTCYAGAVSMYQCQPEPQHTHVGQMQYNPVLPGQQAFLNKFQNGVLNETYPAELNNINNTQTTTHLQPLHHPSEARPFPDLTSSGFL

Cc1nn(-c2cc(NS(C)(=O)=O)c(Cl)cc2Cl)c(=O)n1C(F)F
inactive: [1] | [2] | [3] | [4] | [5] | [6] | [7] | [8] | [9] | [10] | [11] | [12] | [13] | [14] | [15] | [16] | [17] | [18] | [19]

Nc1c(Cl)cc([N+](=O)[O-])cc1Cl
active: [11] 35.1 µM | [12] 73.8 µM | [13] 50 µM | [16] 75.2 µM | [18] 36.1 µM
inactive: [1] | [2] | [3] | [4] | [5] | [6] | [7] | [9] | [10] | [14] | [15] | [17] | [20] | [19]

CSc1nnc(C(C)(C)C)c(=O)n1N
inactive: [1] | [2] | [3] | [4] | [5] | [6] | [7] | [8] | [9] | [10] | [11] | [12] | [13] | [14] | [16] | [17] | [18] | [20] | [19]

CCNc1nc(Cl)nc(NC(C)(C)C#N)n1
inactive: [1] | [2] | [3] | [4] | [5] | [6] | [7] | [8] | [9] | [10] | [11] | [12] | [13] | [14] | [15] | [16] | [17] | [18] | [19]

CC(C)[C@H](C(=O)O[C@H](C#N)c1cccc(Oc2ccccc2)c1)c1ccc(Cl)cc1
inactive: [1] | [2] | [3] | [4] | [5] | [6] | [7] | [8] | [9] | [10] | [11] | [12] | [13] | [15] | [16] | [17] | [18] | [19]
active: [14] 13.9 µM

Cc1cc(C2CC2)nc(Nc2ccccc2)n1
inactive: [2] | [5] | [6] | [7] | [8] | [9] | [10] | [12] | [14] | [17] | [19]
active: [1] 51.8 µM | [3] 70.1 µM | [4] 56.9 µM | [11] 18 µM | [13] 13.1 µM | [16] 32.2 µM | [18] 33.5 µM | [20] 12.3 µM

CC[C@H](C)[C@H]1O[C@]2(C=C[C@@H]1C)C[C@@H]1C[C@@H](C/C=C(\C)[C@@H](O[C@H]3C[C@H](OC)[C@@H](O[C@H]4C[C@H](OC)[C@@H](NC)[C@H](C)O4)[C@H](C)O3)[C@@H](C)/C=C/C=C3\CO[C@@H]4[C@H](O)C(C)=C[C@@H](C(=O)O1)[C@]34O)O2
active: [2] 0.16 µM
inactive: [1] | [3] | [4] | [5] | [6] | [7] | [8] | [9] | [10] | [11] | [12] | [13] | [14] | [15] | [16] | [17] | [18] | [19]
